Results taken from the supplement of paper PMC3334620.
The full ranking holds about 33,000 sequences; the median of “E-score (-0.5 to 0.5)” is about -0.043, and the highest 2% start at about 0.37. What follows is part of a selection rich in the highest values, with near analogues and random picks from the rest.

target: T1, Upc2 (UniProt Q12151); test: PBM E-score (8-mer binding enrichment) (E-score (-0.5 to 0.5)); higher = stronger / more preferred TF binding; settings: protein concentration: 200 nM; construct: GST-full length
T1 sequence: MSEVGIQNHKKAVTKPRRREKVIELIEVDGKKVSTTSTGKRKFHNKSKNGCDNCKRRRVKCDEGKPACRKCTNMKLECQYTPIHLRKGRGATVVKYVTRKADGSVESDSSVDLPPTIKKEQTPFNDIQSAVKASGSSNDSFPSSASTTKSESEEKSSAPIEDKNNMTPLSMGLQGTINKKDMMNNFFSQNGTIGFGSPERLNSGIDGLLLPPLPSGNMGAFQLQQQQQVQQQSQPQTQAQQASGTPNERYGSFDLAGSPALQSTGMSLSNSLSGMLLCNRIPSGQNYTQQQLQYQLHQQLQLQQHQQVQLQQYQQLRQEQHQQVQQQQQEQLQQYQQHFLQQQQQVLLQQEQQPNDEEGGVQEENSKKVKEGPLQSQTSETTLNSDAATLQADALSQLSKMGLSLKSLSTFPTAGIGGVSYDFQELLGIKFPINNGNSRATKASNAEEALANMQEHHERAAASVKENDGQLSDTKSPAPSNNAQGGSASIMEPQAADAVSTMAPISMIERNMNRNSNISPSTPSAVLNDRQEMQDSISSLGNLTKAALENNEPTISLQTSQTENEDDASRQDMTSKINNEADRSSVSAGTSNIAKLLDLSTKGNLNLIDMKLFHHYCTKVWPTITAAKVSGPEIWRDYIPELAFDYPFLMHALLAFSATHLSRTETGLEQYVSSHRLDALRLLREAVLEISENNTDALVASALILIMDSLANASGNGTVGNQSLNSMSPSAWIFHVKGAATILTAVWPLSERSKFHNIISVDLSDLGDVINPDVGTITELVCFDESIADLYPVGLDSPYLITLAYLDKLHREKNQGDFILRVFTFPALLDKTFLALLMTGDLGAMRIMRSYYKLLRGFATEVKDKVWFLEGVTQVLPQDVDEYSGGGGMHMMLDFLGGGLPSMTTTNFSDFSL
Procedure: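 Universal 'all 10-mer' protein binding microarrays (Agilent AMADID 015681) probed with GST-tagged S. cerevisiae TFs (full-length or DBD) made by in vitro transcription/translation (PURExpress), about 100-200 nM. Bound TF was detected with fluorescent anti-GST. Each ungapped 8-mer (which stands for itself and its reverse complement) is scored by the PBM enrichment score (E-score), a modified Wilcoxon-Mann-Whitney statistic from -0.5 to +0.5, computed with the Universal PBM Analysis Suite. Scale: above 0.35 generally sequence-specific binding.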

| Sequence | PBM E-score |
| --- | --- |
| ACCCACAC | 0.11 |
| AACGAATG | 0.416 |
| AGTCTCTA | -0.0101 |
| CGCGTAGA | 0.165 |
| ACATTCGT | 0.375 |
| GATTCACC | -0.129 |
| GATCGTAC | 0.442 |
| CGCAGTAG | -0.0605 |
| GGAAGCGA | 0.145 |
| GCGAGGTA | 0.244 |
| GTGGTTGA | -0.0855 |
| ACGCACGT | 0.144 |
| ACCCAACA | -0.221 |
| TCCGAAGA | 0.0352 |
| GCTACGAC | 0.379 |
| GCAAGGAC | -0.135 |
| ACGTATTG | 0.209 |
| ACTTCTGA | -0.307 |
| ACAGATGC | -0.00973 |
| ATCCGAAC | 0.146 |
| GCCGGGTA | -0.143 |
| AGCGATAA | 0.0894 |
| ATACGAAC | 0.472 |
| AATGTACG | 0.36 |
| ATCGTAAT | 0.287 |

| Sequence | PBM E-score |
| --- | --- |
| AACCCAAC | 0.00517 |
| GCTTCGTA | 0.449 |
| CGCCGTTC | 0.339 |
| ACGAGATG | 0.38 |
| CCATCGTC | -0.0745 |
| AGGGTGAC | -0.128 |
| CTTCGTAA | 0.427 |
| GTTGTCAA | -0.00594 |
| ACCGTCGT | 0.394 |
| AACCTCGT | 0.372 |
| CGTTAACC | 0.348 |
| GACCAATC | -0.117 |
| GCGTACGA | 0.448 |
| ACCGTATC | 0.345 |
| CTCGCTTA | 0.423 |
| GCTAGTGA | -0.115 |
| AGACCCAT | -0.186 |
| AGGGGTCC | -0.168 |
| AGTCGTGC | -0.127 |
| CCTATGAG | -0.28 |
| CTGCTCTA | -0.0369 |
| CGCGACCA | 0.116 |
| CGCTATAC | 0.392 |
| GACGACGA | -0.00938 |
| AACGCTAT | 0.0885 |

| Sequence | PBM E-score |
| --- | --- |
| GGTCTGTA | 0.0803 |
| AACATCCA | -0.0529 |
| CGCCTTAC | 0.155 |
| CGCTTACG | 0.372 |
| ATATACGC | 0.387 |
| AAATCGTA | 0.383 |
| CATCGTAC | 0.454 |
| CCTCGTGC | 0.0326 |
| CCTTATAA | 0.0883 |
| TCGTAACA | 0.404 |
| AGTATGAC | 0.0571 |
| ACTTCAGC | -0.178 |
| CGGGTACA | 0.114 |
| ATTTAACC | -0.0686 |
| CGTATACA | 0.474 |
| CCTTTACG | 0.418 |
| GTATAAAC | 0.4 |
| GATCTTAA | 0.159 |
| CCTTAGCA | -0.336 |
| GGACGAAA | -0.0427 |
| CACAAGGC | -0.308 |
| TACGAATA | 0.415 |
| ACACGATG | 0.166 |
| GAACGGGC | 0.291 |
| TACGACGA | 0.465 |

| Sequence | PBM E-score |
| --- | --- |
| ATAGACAT | -0.151 |
| GGCATAAC | -0.0916 |
| AAATCGTG | 0.0785 |
| TCGTTCAA | 0.459 |
| GCTCCTAC | 0.0461 |
| AATAAACG | 0.429 |
| CAGTAGTC | 0.0468 |
| CTCCACCA | -0.177 |
| CCGGGGAA | -0.23 |
| GGTAAACA | 0.111 |
| ATTAAACC | -0.0396 |
| GCCGTTAA | 0.292 |
| TCGTACGA | 0.471 |
| TCGTACAA | 0.487 |
| AATCGAGT | 0.0695 |
| AGTAAAAA | -0.0254 |
| ACTCGCCC | -0.205 |
| AGACGACC | 0.132 |
| ACAGCGCT | 0.128 |
| ACGGTACG | 0.408 |
| ATGTTAGG | -0.00946 |
| CTCTCCTA | 0.0887 |
| ACCCTCGA | -0.244 |
| GCGTTTAC | 0.372 |
| TTATACAA | 0.0521 |

| Sequence | PBM E-score |
| --- | --- |
| GACGAACA | 0.0681 |
| ACCGTTTG | 0.333 |
| GTAAACTA | 0.172 |
| ATTATACC | 0.144 |
| GAGTTCTA | -0.141 |
| CATCAGTC | -0.123 |
| GGAACGAC | 0.453 |
| CTTGATCA | -0.14 |
| AGTACCAC | -0.0837 |
| CCGTTTAC | 0.451 |
| GCAAGCGA | 0.174 |
| TATCGTCA | 0.0773 |
| ACACGGTC | -0.099 |
| AGACCGTA | 0.287 |
| AGTTCAGA | -0.0704 |
| GAATACTA | 0.104 |
| AGAACGAG | 0.42 |
| ACGTATCG | 0.22 |
| GATCGTGC | 0.0519 |
| AGCGAGGG | 0.245 |
| GATCTCCC | -0.162 |
| CTAACGAA | 0.287 |
| ATCGACAG | -0.0101 |
| GGTTTATA | 0.144 |
| CCTTCGCA | 0.0293 |

| Sequence | PBM E-score |
| --- | --- |
| ACCGAAAT | 0.141 |
| AAACGAAT | 0.451 |
| ATCCTTAC | -0.0381 |
| GGACGACC | -0.212 |
| CGCGTATA | 0.451 |
| ACTGAGAT | -0.184 |
| CTTACGCC | 0.0225 |
| CACGACAG | 0.0499 |
| AAGGTACG | 0.393 |
| CAAGGTTA | 0.0313 |
| GGTACCGA | 0.0871 |
| CCTCGGAC | 0.199 |
| CAAGCCTA | -0.0953 |
| AAGCTAGA | -0.166 |
| AAGAGGCT | -0.257 |
| ACACGACT | 0.194 |
| CACAAACG | 0.387 |
| CCAATAGC | -0.22 |
| AACGCGAA | 0.23 |
| CAGTGCAC | -0.136 |
| GAGAACGA | 0.36 |
| AGTACAAG | -0.052 |
| CCTAAGGA | -0.0656 |
| GACCCCAA | -0.0347 |
| AGACGGCA | -0.162 |

| Sequence | PBM E-score |
| --- | --- |
| GAGAGGGA | -0.272 |
| CCAACGAC | 0.0191 |
| CGTTCCGA | 0.361 |
| CGGTTCAC | -0.117 |
| GGAAACGA | 0.428 |
| GGCGTCTA | -0.152 |
| GAACGAGA | 0.457 |
| CCTCAGTA | -0.0614 |
| CTACGACA | 0.311 |
| AGACGAAG | 0.0695 |
| TGTTTAAA | 0.0234 |
| GACGTAAA | 0.228 |
| CGTTATAC | 0.367 |
| ACCCGCTG | -0.245 |
| GCGTTCAA | 0.173 |
| ATAACGAC | 0.159 |
| ATTAAACA | -0.0789 |
| AATCGAGC | 0.286 |
| TAATCGTA | 0.42 |
| AAACGAAG | 0.464 |
| CTAAGCTC | -0.201 |
| AGCTCCAT | -0.216 |
| GCAATTAC | -0.0538 |
| CGTAAACC | 0.364 |
